Reference: PubChem BioAssay (NCATS)
Inconclusive results are not listed. The source made the active and inactive calls. Unless noted, calls follow the shape of the dose curve; as a rule, active = well fitted curve in either direction with a large enough effect (not every such curve was filed as active); inconclusive = small, poorly fitted or top-dose-only effect, or another doubt; inactive = flat fitted curve, though single readings scatter. Residues, ends and D or L forms follow the SMILES beside them.

What was measured:
[1] = molecular target: Lysosomal acid glucosylceramidase (Homo sapiens) (UniProt P04062); test: Glucocerebrosidase-p2 (AID 348; in the data active = potency below about 10 µM; also: potency is read from the fitted curve at half-maximal effect); details: purified GBA, blue fluorogenic substrate, 40 min
Chain of Lysosomal acid glucosylceramidase (Homo sapiens) (P04062 whole entry, looked up): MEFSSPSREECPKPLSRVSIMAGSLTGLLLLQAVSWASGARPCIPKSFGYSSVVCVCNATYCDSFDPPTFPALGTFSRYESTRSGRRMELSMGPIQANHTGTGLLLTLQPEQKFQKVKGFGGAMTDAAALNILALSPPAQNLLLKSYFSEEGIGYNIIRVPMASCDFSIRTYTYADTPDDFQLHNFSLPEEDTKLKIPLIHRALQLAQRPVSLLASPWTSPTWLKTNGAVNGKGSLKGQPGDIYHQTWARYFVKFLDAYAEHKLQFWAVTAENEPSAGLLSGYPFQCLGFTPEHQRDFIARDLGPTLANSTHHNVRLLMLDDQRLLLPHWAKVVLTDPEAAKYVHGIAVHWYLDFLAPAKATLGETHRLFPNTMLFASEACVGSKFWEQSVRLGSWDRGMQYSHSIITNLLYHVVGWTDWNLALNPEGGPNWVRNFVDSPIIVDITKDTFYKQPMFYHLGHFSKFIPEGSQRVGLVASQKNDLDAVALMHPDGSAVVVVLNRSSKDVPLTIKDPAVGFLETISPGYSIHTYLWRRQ
Outline: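 Normal human glucocerebrosidase (0.2 nM) with blue fluorogenic substrate (80 uM final) in citrate/phosphate pH 5.9 with 10mM sodium taurocholate, 0.01% tween-20; 40 min RT, NaOH/glycine stop; fluorescence Ex 365/Em 440; AC50 from a titration from 0.6 nM upwards.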

[2] = AP1 Signaling Pathway (AID 357); details: ME-180 AP-1-bla reporter, EGF-induced, beta-lactamase ratio, 5 h; at 7.69 µM (top of the series) unless noted;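 also: ME-180 reporter cells stimulated with EGF at its EC50 level; % is scaled to controls: 0 for no effect and ±100 for the full control effect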
Outline: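 In this screen, ME-180 cells in Opti-MEM with 0.5% dialyzed FBS received EC50 EGF and compound titrations for 5 h. AP-1 reporter beta-lactamase was detected via CCF4 ratio, giving AC50 for positive and negative modulators.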

[3] = NFAT Signaling Pathway (AID 444); details: Jurkat NFAT-bla M1, carbachol, beta-lactamase ratio, 5 h; at 7.69 µM (top of the series) unless noted;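 also: carbachol stimulus at about its EC50 of 1 µM final; % is scaled to controls: 0 for no effect and ±100 for the full control effect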
Outline: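 Jurkat cells with NFAT-driven β-lactamase reporter and co-expressed M1 receptor, stimulated with carbachol (final 1 uM, ~EC50), compound titration, 5 h at 37 °C. CCF4 loaded 1 h at RT; 460/530 nm ratio gave %activity and AC50.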

[4] = Stat Signaling Pathway (AID 446); details: ME-180 (cervical carcinoma) SIE beta-lactamase reporter, IL-6 stimulated, 5 h; at 7.69 µM (top of the series) unless noted;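 also: ME-180 cervical cancer cells given 40 pM IL-6 alongside compound; SIE-controlled beta-lactamase reporter measured as 460/530 nm FRET emission ratio; % is scaled to controls: 0 for no effect and ±100 for the full control effect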
Outline: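 Normalization used AC90 stimulation (300 pM IL-6) and AC90 inhibition (125 nM pan-JAK inhibitor at 40 pM IL-6). The underlying signal is SIE-driven beta-lactamase in ME-180 cells after 5 h IL-6 exposure with compound.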

[5] = molecular target: Glucocorticoid receptor (Homo sapiens) (UniProt P04150); test: GR-GFP Redistribution (AID 450;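 active = compounds whose dose series gives a full or clear partial fitted curve of increased nuclear translocation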; also: potency is read from the fitted curve at half-maximal effect); details: U2OS GR-GFP nuclear translocation, laser cytometry, 2 h
Chain of Glucocorticoid receptor (Homo sapiens) (P04150 whole entry, looked up, the tested form may be a part): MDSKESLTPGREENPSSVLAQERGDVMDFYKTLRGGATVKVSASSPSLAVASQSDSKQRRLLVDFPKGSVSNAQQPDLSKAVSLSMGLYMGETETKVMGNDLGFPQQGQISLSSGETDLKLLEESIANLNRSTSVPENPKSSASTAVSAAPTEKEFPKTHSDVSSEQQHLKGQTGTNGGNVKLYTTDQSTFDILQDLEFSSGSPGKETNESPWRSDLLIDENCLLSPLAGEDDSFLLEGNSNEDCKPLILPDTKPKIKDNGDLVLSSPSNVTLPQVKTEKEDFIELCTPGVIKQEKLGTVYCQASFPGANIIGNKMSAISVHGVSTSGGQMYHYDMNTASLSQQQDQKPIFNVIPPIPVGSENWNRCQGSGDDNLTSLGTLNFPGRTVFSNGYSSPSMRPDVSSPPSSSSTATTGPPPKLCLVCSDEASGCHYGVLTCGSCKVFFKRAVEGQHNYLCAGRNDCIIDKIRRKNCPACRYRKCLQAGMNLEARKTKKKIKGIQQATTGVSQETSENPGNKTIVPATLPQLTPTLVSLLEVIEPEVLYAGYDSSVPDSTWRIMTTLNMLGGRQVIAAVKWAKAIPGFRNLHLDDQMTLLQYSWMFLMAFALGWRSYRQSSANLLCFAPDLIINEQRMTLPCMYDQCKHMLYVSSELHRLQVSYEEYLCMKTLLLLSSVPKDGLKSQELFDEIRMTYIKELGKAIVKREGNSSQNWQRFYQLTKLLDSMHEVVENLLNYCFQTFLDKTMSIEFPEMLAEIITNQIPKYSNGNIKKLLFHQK

[6] = molecular target: Glucocorticoid receptor (Homo sapiens) (UniProt P04150); test: GR-EFC Redistribution (AID 451; calls by dose curve; also: potency is read from the fitted curve at half-maximal effect); details: CHO-K1 GR-EFC translocation, beta-gal luminescence, 2 h
Outline: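 CHO-K1 cells expressing nuclear EA and GR-ED fragments of b-gal; compounds titrated up to 46 uM final, 2 h at 37 C. GR nuclear translocation read as complemented b-gal luminescence after 1 h RT detection.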

[7] = molecular target: Mitogen-activated protein kinase 10 (Mus musculus) (UniProt Q61831); test: JNK3 AlphaScreen Assay (AID 530); details: JNK3 lysate, c-Jun phosphorylation; series mostly up to 11.4 µM;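 also: kinase came from lysate of stimulated human HepG2 cells; signal reports phosphorylation of biotinylated GST-cJun 1-79 at Ser73 with 10 µM ATP; % is scaled to controls: 0 for no effect and ±100 for the full control effect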
Outline: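 Activity was read by AlphaScreen after JNK3-containing HepG2 lysate (cytokine pre-activated) phosphorylated biotinylated GST-cJun with 10 uM ATP at room temperature. Phospho-Ser73 cJun antibody with Protein-A acceptor beads provided detection.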

[8] = molecular target: 3',5'-cyclic-AMP phosphodiesterase 4B (Homo sapiens) (UniProt Q07343); test: qHTS Assay for Inhibitors of PDE-IV (AID 607; active = well fitted activation curve with a large enough effect in the main read-out, with a control signal flat, not every such curve was filed as active; also: % of control where 0% means no effect); details: HEK293 ACTOne CNG channel cells, membrane potential fluorescence; series mostly up to 22.9 µM
Chain of 3',5'-cyclic-AMP phosphodiesterase 4B (Homo sapiens) (Q07343 whole entry, looked up): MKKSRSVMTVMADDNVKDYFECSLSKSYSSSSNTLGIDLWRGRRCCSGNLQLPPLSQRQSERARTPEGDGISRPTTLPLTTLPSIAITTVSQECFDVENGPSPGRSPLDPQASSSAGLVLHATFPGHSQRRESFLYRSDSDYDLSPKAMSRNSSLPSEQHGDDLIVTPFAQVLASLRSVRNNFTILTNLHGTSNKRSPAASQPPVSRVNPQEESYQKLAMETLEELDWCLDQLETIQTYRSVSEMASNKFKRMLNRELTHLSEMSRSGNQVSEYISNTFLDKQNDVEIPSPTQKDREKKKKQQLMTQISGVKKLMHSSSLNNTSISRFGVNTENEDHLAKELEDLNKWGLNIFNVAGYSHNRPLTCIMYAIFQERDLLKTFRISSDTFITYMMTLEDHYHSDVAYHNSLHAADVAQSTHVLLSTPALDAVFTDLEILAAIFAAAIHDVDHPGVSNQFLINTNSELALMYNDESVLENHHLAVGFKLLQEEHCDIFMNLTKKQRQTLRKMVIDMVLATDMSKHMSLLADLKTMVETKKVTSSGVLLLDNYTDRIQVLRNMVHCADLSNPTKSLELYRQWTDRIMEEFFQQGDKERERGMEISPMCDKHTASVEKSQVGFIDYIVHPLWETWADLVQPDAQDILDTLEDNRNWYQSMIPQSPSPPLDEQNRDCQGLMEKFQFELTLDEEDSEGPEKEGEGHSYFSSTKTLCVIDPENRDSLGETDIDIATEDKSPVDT
Outline: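 HEK293 ACTOne cells with CNG channel (1000/well), endogenous PDE4; membrane potential dye, compounds up to 22.9 uM final. Fluorescence Ex 535/Em 590; RO 20-1724 (100 uM final) as reference.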

CCN(CC(=O)O)C(=O)c1cccnc1
inactive: Potency [1] > 11.4 µM | activity change, negative = inhibition [2] -4.46% | activity change, negative = inhibition [3] 5.05% | activity, negative = inhibition [4] -6.57% | Potency [5] > 46 µM | Potency [6] > 9.22 µM | Potency [7] | Potency [8]

Cn1cnc([N+](=O)[O-])c1Sc1nc(N)nc2c1ncn2[C@H]1C[C@H](O)[C@@H](CO)O1
inactive: Potency [1] > 11.4 µM | activity change, negative = inhibition [2] -4.23% | activity change, negative = inhibition [3] -2.48% | activity, negative = inhibition [4] 0.176% | Potency [5] > 46 µM | Potency [6] > 9.22 µM | Potency [7] | Potency [8]

NCCSc1nc(-c2ccccc2)c(-c2ccccc2)o1
inactive: Potency [1] > 11.4 µM | activity change, negative = inhibition [2] 2.27% | activity change, negative = inhibition [3] -4.41% | activity, negative = inhibition [4] -3.16% | Potency [5] > 46 µM | Potency [6] > 9.22 µM | Potency [7] | Potency [8]

OC[C@@H](O)[C@@H](O)[C@@H](O)[C@@H](O)c1nc2ccc(Cl)cc2[nH]1
inactive: Potency [1] > 11.4 µM | activity change, negative = inhibition [2] 4.42% | activity change, negative = inhibition [3] 10.1% | activity, negative = inhibition [4] -0.802% | Potency [5] > 46 µM | Potency [6] > 9.22 µM | Potency [7] | Potency [8]

O=C(O)[C@H]1O[C@H]1C(=O)O
inactive: Potency [1] > 11.4 µM | activity change, negative = inhibition [2] 7.85% | activity change, negative = inhibition [3] -1.75% | activity, negative = inhibition [4] 2.71% | Potency [5] > 46 µM | Potency [6] > 9.22 µM | Potency [7] | Potency [8]

O=C1OC(c2ccc(O)c(-c3ccccc3)c2)(c2ccc(O)c(-c3ccccc3)c2)c2c(Cl)c(Cl)c(Cl)c(Cl)c21
inactive: Potency [1] > 11.4 µM | activity change, negative = inhibition [2] 10.7% | activity change, negative = inhibition [3] 19.3% | activity, negative = inhibition [4] 5.56% | Potency [5] > 46 µM | Potency [6] > 9.22 µM | Potency [7] | Potency [8]

CC(NC(=O)c1ccccc1)(C(=O)O)C(=O)O
inactive: Potency [1] > 11.4 µM | activity change, negative = inhibition [2] 2.23% | activity change, negative = inhibition [3] -6.87% | activity, negative = inhibition [4] 14.4% | Potency [5] > 46 µM | Potency [6] > 9.22 µM | Potency [7] | Potency [8]

Nc1nc2c(ncn2[C@H]2CC[C@@H](CO)O2)c(=O)n1C(=O)c1ccccc1
inactive: Potency [1] > 11.4 µM | activity change, negative = inhibition [2] 5.69% | activity change, negative = inhibition [3] -10.1% | activity, negative = inhibition [4] 0.604% | Potency [5] > 46 µM | Potency [6] > 9.22 µM | Potency [7] | Potency [8]

CC(C)=NNc1ncnc2nc[nH]c12
inactive: Potency [1] > 11.4 µM | activity change, negative = inhibition [2] -3.94% | activity change, negative = inhibition [3] 3.34% | activity, negative = inhibition [4] 8.2% | Potency [5] > 46 µM | Potency [6] > 9.22 µM | Potency [7] | Potency [8]

Nc1nc(-c2ccccc2)c(CC(=O)O)s1
inactive: Potency [1] > 11.4 µM | activity change, negative = inhibition [2] 0.597% | activity change, negative = inhibition [3] 18.8% | activity, negative = inhibition [4] 0.225% | Potency [5] > 46 µM | Potency [6] > 9.22 µM | Potency [7] | Potency [8]

Cc1cc2c(SCc3ccccc3Cl)nc(N)nc2nc1C
inactive: Potency [1] > 11.4 µM | activity change, negative = inhibition [2] -22.2% | activity change, negative = inhibition [3] 15% | activity, negative = inhibition [4] -10.5% | Potency [5] > 46 µM | Potency [6] > 9.22 µM | Potency [7] | Potency [8]

NC(=S)N/N=C\c1c[nH]c2ccccc12
inactive: Potency [1] > 11.4 µM | activity change, negative = inhibition [2] 2.82% | activity change, negative = inhibition [3] -6% | activity, negative = inhibition [4] 13.8% | Potency [5] > 46 µM | Potency [6] > 9.22 µM | Potency [7] | Potency [8]

C(=Nc1ccc2c(c1)Cc1ccccc1-2)c1ccccn1
inactive: Potency [1] > 11.4 µM | activity change, negative = inhibition [2] -0.541% | activity change, negative = inhibition [3] 1.45% | activity, negative = inhibition [4] 0.131% | Potency [5] > 46 µM | Potency [6] > 9.22 µM | Potency [7] | Potency [8]

C[N+](C)(C)CC(=O)N/N=C\c1c(O)ccc2ccccc12
inactive: Potency [1] > 11.4 µM | activity change, negative = inhibition [2] 3.17% | activity change, negative = inhibition [3] -5.58% | activity, negative = inhibition [4] 10.1% | Potency [5] > 46 µM | Potency [6] > 9.22 µM | Potency [7] | Potency [8]

O=C1CC[C@](CCc2nc3ccccc3[nH]2)(c2ccccc2)C(=O)N1
inactive: Potency [1] > 11.4 µM | activity change, negative = inhibition [2] 1.26% | activity change, negative = inhibition [3] 7.74% | activity, negative = inhibition [4] 3.31% | Potency [5] > 46 µM | Potency [6] > 9.22 µM | Potency [7] | Potency [8]

CCc1ccc(CCC(=O)O)nc1
inactive: Potency [1] > 11.4 µM | activity change, negative = inhibition [2] 0.964% | activity change, negative = inhibition [3] -3.46% | activity, negative = inhibition [4] -13.2% | Potency [5] > 46 µM | Potency [6] > 9.22 µM | Potency [7] | Potency [8]

C[C@@H](N)/C(N)=N/O
inactive: Potency [1] > 11.4 µM | activity change, negative = inhibition [2] -1.61% | activity change, negative = inhibition [3] 6.7% | activity, negative = inhibition [4] 5.63% | Potency [5] > 46 µM | Potency [6] > 9.22 µM | Potency [7] | Potency [8]

NC(N)=NCCCC(=O)O
inactive: Potency [1] > 11.4 µM | activity change, negative = inhibition [2] -2.56% | activity change, negative = inhibition [3] 13.2% | activity, negative = inhibition [4] 4.79% | Potency [5] > 46 µM | Potency [6] > 9.22 µM | Potency [7] | Potency [8]

O=C(O)C(=O)/C=C(\O)c1ccc(Br)cc1
inactive: Potency [1] > 11.4 µM | activity change, negative = inhibition [2] -0.263% | activity change, negative = inhibition [3] 12.1% | activity, negative = inhibition [4] 11.6% | Potency [5] > 46 µM | Potency [6] > 9.22 µM | Potency [7] | Potency [8]

N=C(N)c1ccc(/C=C\c2ccc(C(=N)N)cc2)cc1
inactive: Potency [1] > 11.4 µM | activity change, negative = inhibition [2] 0.27% | activity change, negative = inhibition [3] -7.18% | activity, negative = inhibition [4] 7.39% | Potency [5] > 46 µM | Potency [6] > 9.22 µM | Potency [7] | Potency [8]

CN(CCC(=O)O)S(=O)(=O)c1ccccc1
inactive: Potency [1] > 11.4 µM | activity change, negative = inhibition [2] -0.615% | activity change, negative = inhibition [3] 15.6% | activity, negative = inhibition [4] 11.1% | Potency [5] > 46 µM | Potency [6] > 9.22 µM | Potency [7] | Potency [8]

O=C(NCc1cccs1)O[C@H]1C[C@H]2CC[C@@H]1C2
inactive: Potency [1] > 11.4 µM | activity change, negative = inhibition [2] 19.6% | activity change, negative = inhibition [3] 16.7% | activity, negative = inhibition [4] 8.46% | Potency [5] > 46 µM | Potency [6] > 9.22 µM | Potency [7] | Potency [8]

O=CNc1ncn[nH]1
inactive: Potency [1] > 11.4 µM | activity change, negative = inhibition [2] -1.52% | activity change, negative = inhibition [3] -0.432% | activity, negative = inhibition [4] 8.03% | Potency [5] > 46 µM | Potency [6] > 9.22 µM | Potency [7] | Potency [8]

CO[C@@H]1/C=C\O[C@]2(C)Oc3c(C)c(O)c4c(O)c(c(CN(C)C)c(O)c4c3C2=O)NC(=O)/C(C)=C\C=C[C@@H](C)[C@@H](O)[C@H](C)[C@@H](O)[C@H](C)[C@H](OC(C)=O)[C@@H]1C
inactive: Potency [1] > 11.4 µM | activity change, negative = inhibition [2] -3.25% | activity change, negative = inhibition [3] 17.6% | activity, negative = inhibition [4] -2.18% | Potency [5] > 46 µM | Potency [6] > 9.22 µM | Potency [7] | Potency [8]

NC1(C(=O)NC2(C(=O)O)CCCC2)CCCC1 (HELM PEPTIDE1{[NC1(C(=O)[*:2])CCCC1].[O=C(O)C1(N[*:1])CCCC1]}$$$$V2.0)
inactive: Potency [1] > 11.4 µM | activity change, negative = inhibition [2] 2.4% | activity change, negative = inhibition [3] -2.57% | activity, negative = inhibition [4] 8.97% | Potency [5] > 46 µM | Potency [6] > 9.22 µM | Potency [7] | Potency [8]

CC(C)c1cc(CN(C)C)c(O)c(C(C)(C)C)c1
inactive: Potency [1] > 11.4 µM | activity change, negative = inhibition [2] 1.46% | activity change, negative = inhibition [3] -5.67% | activity, negative = inhibition [4] -8.11% | Potency [5] > 46 µM | Potency [6] > 9.22 µM | Potency [7] | Potency [8]

O=C(O)c1ccc(NCc2nc3cc4ccccc4cc3[nH]2)cc1
inactive: Potency [1] > 11.4 µM | activity change, negative = inhibition [2] -5.67% | activity change, negative = inhibition [3] 14.2% | activity, negative = inhibition [4] -2.42% | Potency [5] > 46 µM | Potency [6] > 9.22 µM | Potency [7] | Potency [8]
